hNpr1 antagonist: antagonists of human natriuretic peptide receptor Npr1. Potency, µM (top dose mostly 46.3 µM), inactives show at the highest dose activity change, negative = inhibition, most hits filed as inhibitors. 76,000 tested, 1.6% active. HEK293 hNpr1 GloSensor cGMP, ANP-stimulated luminescence. P16066; calls by dose curve; also: % is scaled to controls: 0 for no effect and ±100 for the full control effect; nearly all actives have a fitted effect of over 60% in size
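Compound pre-incubated 30 min at room temperature on GloSensor-loaded HEK293 cells stably carrying hNpr1 and the pGS-40F cGMP biosensor. Stimulation uses hNppA at 0.1 nM final; luminescence is taken at baseline and 20 min post-agonist.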
HEK cytotox: kills HEK 293 cells | HEK 293 viability, ATP luminescence (CellTiter-Glo), 48-72 h | Potency, µM (series often up to 115 µM), for the others: at the top dose activity change, negative = cytotoxicity, actives largely listed as inhibitors | 94,000 tested, 6.6% active | AID 1345083; also: % is scaled to controls: 0 for no effect and ±100 for the full control effect; nearly all actives have a fitted effect of over 60% in size
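Read-out: CellTiter-Glo ATP luminescence. Cells: HEK 293, 250 cells/well. Exposure: 48 or 72 hr, 37 degree Celsius.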
GPT2 inhibitor: inhibitors of human GPT2 alanine aminotransferase. Q8TD30. Recombinant GPT2, coupled pyruvate oxidase/HRP Amplex Red fluorescence. Potency, µM (doses to about 57.7 µM), for the others: top-dose activity change, negative = inhibition, usual class: inhibitors. 100,000 tested, 0.25% active. AID 1671188; also: % is scaled to controls: 0 for no effect and ±100 for the full control effect; nearly all actives have a fitted effect of over 60% in size
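Inhibition is scored from Amplex Red fluorescence generated when pyruvate oxidase and HRP act on pyruvate released by GPT2. Reactions contain 10ng/uL enzyme, 250uM a-KG and 2mM L-alanine and run 30 min at room temperature.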
FLuc inh-1: Photinus pyralis luciferase inhibition; purified P. pyralis luciferase, luminescence, biochemical; Potency, µM (series often up to 115 µM), actives largely listed as inhibitors; 76,000 tested, 2.5% active; AID 1347043; also: % is scaled to controls: 0 for no effect and ±100 for the full control effect; nearly all actives have a fitted effect of over 65% in size
Target sequence (P08659 whole entry, looked up): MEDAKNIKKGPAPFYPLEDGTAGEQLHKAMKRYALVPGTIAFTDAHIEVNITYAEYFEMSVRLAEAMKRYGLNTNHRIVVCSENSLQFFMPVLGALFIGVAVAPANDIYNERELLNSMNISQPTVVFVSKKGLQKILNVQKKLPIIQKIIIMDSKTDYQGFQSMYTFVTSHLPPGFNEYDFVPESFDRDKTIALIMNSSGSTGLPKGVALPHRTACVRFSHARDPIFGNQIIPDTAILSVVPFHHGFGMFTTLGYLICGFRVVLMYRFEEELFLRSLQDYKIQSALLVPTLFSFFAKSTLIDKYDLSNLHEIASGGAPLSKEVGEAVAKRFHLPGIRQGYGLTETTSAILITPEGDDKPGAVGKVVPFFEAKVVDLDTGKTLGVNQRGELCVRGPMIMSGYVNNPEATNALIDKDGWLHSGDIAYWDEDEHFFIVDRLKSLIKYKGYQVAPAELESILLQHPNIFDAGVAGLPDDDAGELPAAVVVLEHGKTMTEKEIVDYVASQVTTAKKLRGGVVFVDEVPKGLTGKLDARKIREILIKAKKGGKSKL
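FLuc 10nM, D-luciferin 10uM, ATP 10uM, Mg acetate 10mM, Tris acetate pH 7.5, Tween/BSA; cpd qHTS; enzyme added last; CCD luminescence.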
NIH3T3 tox: kills NIH 3T3 cells; Potency, µM (series often up to 96.7 µM), for the others: at the top dose activity change, negative = cytotoxicity, most hits filed as inhibitors; 94,000 tested, 4.3% active; NIH 3T3 viability, CellTiter-Glo ATP luminescence, 48-72 h; also: % is scaled to controls: 0 for no effect and ±100 for the full control effect; nearly all actives have a fitted effect of over 55% in size
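First NIH 3T3 cells are plated at 400 cells/well; next compound is pinned in; then plates incubate 48 or 72 hr at 37 °C; finally CellTiter-Glo is added and luminescence read after 10 min.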
FLuc SDR no ATP: stabilizes firefly luciferase without ATP. shares compounds with FLuc inh-1. Purified FLuc-C-HiBiT, Nano-Glo HiBiT luminescence, no ATP. Potency, µM (doses to about 32.7 µM), without a hit: at the top dose activation (signal gain), most hits filed as activators. 1,300 tested, 7.8% active; also: nearly all actives have a fitted effect of over 55% in size
FLuc SDR ATP: stabilizes firefly luciferase with ATP present | Potency, µM (titrated, usually from 32.7 µM), for the others: top-dose activation (gain of signal), usual class: activators | shares compounds with FLuc inh-1 | purified FLuc-C-HiBiT + ATP, HiBiT complementation luminescence | 1,300 tested, 8.7% active;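 also: signal reports ligand binding via conformational change of the enzyme rather than luciferase catalysis; % of control where 0% means no effect; nearly all actives have a fitted effect of over 55% in size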
FLuc inh-2: blocks firefly luciferase enzymatic activity. 1,300 tested, 42% active. AID 1963320. purified FLuc-C-HiBiT enzyme, luciferin luminescence. shares compounds with FLuc inh-1. Potency, µM (series often up to 32.7 µM), inactives show top-dose activity change, negative = inhibition, most hits filed as inhibitors; also: % is scaled to controls: 0 for no effect and ±100 for the full control effect; nearly all actives have a fitted effect of over 70% in size
Starred values were filed as active, the others as inactive; i = inactive; ? = inconclusive; / = no result given; [ ] = another dose, or the depositor's remark. Hits are enriched below; roughly 10% of the tested compounds scored in any of these assays. Unless noted, calls follow the shape of the dose curve; as a rule, active = well fitted curve in the direction sought with a large enough effect; inconclusive = small, poorly fitted or top-dose-only effect, or another doubt; inactive = no such curve, though single readings can be large; an effect the other way counts as inactive or inconclusive. Potency is read from the fitted curve at half-maximal effect.

SMILES	hNpr1 antagonist	HEK cytotox	GPT2 inhibitor	FLuc inh-1	NIH3T3 tox	FLuc SDR no ATP	FLuc SDR ATP	FLuc inh-2
Cc1ncccc1C(=O)N1CCC(c2nn(C)c(=O)n2C2CCCC2)CC1	/	1%	0%	/	-12%	/	/	/
COc1cc(NC(=O)CCN2CCCCCC2=O)ccc1NC(=O)C(C)(C)C	10%	0%	-4%	i	-26%	/	/	/
O=C(Nc1cccc(-c2nc3ccccc3s2)c1)c1cc2ccccc2oc1=O	/	/	/	/	/	14%	10%	-9%
O=C1NCCCCCCN(C(=O)Nc2ccc3c(c2)OCCO3)[C@H]2CCCC[C@@H]12	?	0%	i	4.5µM*	-12%	27%	?	8.8µM*
CCC(=O)N(C1CCOCC1)C1CCN(Cc2ccc(OC)c(OC)c2)CC1	-2%	3%	i	i	-19%	/	/	/
CSc1ccc(CNC(=O)C2CCN(C(=O)c3ncn4c3COC(c3ccccc3)C4)CC2)cc1 (stereo unspecified)	-19%	9%	3%	13µM*	i	16%	?	?
CCOc1ccc(S(=O)(=O)n2c(C)nc3ccccc32)cc1	/	/	-4%[27.3 µM]	/	/	/	/	/
COCC(=O)N1CCC(C(=O)N2CCC3(CC2)CC(=O)Nc2ccccc2O3)CC1	/	i	-9%	/	1%	/	/	/
COCCN1CCNc2cc(-c3cccc(N(C)C)c3)ncc2C1	/	/	/	/	/	31%[49.3 µM]	?	16µM*
CCCc1ccc2oc(C(=O)NCCc3nncn3CC)c(C)c2c1	-16%	?	0%	3.5µM*	?	13%	15%	?
COc1ccc(-c2cnc3n[nH]c(-c4ccc5c(c4)OCO5)c3n2)cc1	8%[70.6 µM]	?	-9%[88.5 µM]	i	?	/	/	/
CCCCOc1ccc(S(=O)(=O)n2c(C)nc3ccccc32)cc1	/	/	-14%[27.3 µM]	/	/	/	/	/
CC(=O)Nc1nc2c(s1)C[C@@H]1[C@](C)(CO)[C@H](O)CC[C@@]1(C)[C@@H]2CC(=O)NC1CC1	-3%[70.6 µM]	-11%[172 µM]	?	i	-18%[138 µM]	/	/	/
COC(=O)CNC(=O)[C@@H]1CCCN1C(=O)c1cccc(-c2ccccc2OC)c1	/	?	i	/	-11%	/	/	/
COc1ccc(C(=O)N2CCCN(c3ccc4nnc(C)n4n3)CC2)cc1	/	-2%	/	/	-2%	/	/	/
O=C(c1ccc(CSc2nc3ccncc3n2Cc2ccccc2F)cc1)N1CCCCC1	/	/	/	/	/	16%	11%	?
CNC(=O)c1cc(C)nc2onc(C3CCN(C(=O)c4cccnc4)C3)c12 (stereo unspecified)	/	3%	/	/	-5%	/	/	/
O=C(NC1COC1)c1ccc2c(c1)C1(CCN(CC3CC3)C1)CN2Cc1ccccc1 (stereo unspecified)	3%[70.6 µM]	?	-4%[88.5 µM]	i	-25%[138 µM]	/	/	/
COc1ccc(NC(=O)Nc2ccc(C)n(CC(=O)NCC(C)C)c2=O)cc1	-15%	-29%	i	1.6µM*	-17%	7.9µM*	?	3.5µM*
CNC(=O)c1cc2cc(-c3c(C)noc3C)nc(-c3ccccc3OC)c2o1	1%[70.6 µM]	?	0%[88.5 µM]	i	?	/	/	/
O=C(Nc1ccccc1)N1CCc2nc(C3CC3)nc(-c3ccc(Cl)cc3)c2C1	-1%	?	-5%	i	?	12%	7%	-3%
COCCN1CCC2(CCC1=O)CCN(C(=O)Nc1cc(C)ccc1OC)CC2	/	2%	-2%	/	-34%	/	/	/
COc1ccc(OC)c(CN2CCOc3ccc(C(=O)NCc4ccc(C)cc4)cc3C2)c1	-15%	?	i	i	?	13%	9%	-1%
COc1ncccc1-c1cc(C(=O)NCC2CCOCC2)c2c(c1)ncn2C	0%[70.6 µM]	-17%[172 µM]	?	i	?	/	/	/
COc1ccc(C(=O)Nc2cccc(-c3nc4ccccc4s3)c2)cc1	/	/	/	/	/	14%	9%	-15%
SMILES	hNpr1 antagonist	HEK cytotox	GPT2 inhibitor	FLuc inh-1	NIH3T3 tox	FLuc SDR no ATP	FLuc SDR ATP	FLuc inh-2
Cc1nc2ccc(-c3nc(C4CCOC4)no3)cc2s1 (stereo unspecified)	?	?	?	2µM*	?	25%	?	11µM*
Cc1cnc(CC2CCCN(C(=O)CCc3c[nH]c4ccccc34)C2)n1C(C)C (stereo unspecified)	-1%	?	4%	14µM*	-25%	13%	14%	4%
O=C(N1CCC(Cc2nc(-c3ccc(F)cc3)no2)CC1)C1(c2ccccc2)CC1	?	?	i	i	?	/	/	/
O=C1CCCCCN1C1CCN(Cc2cccnc2)CC1	0%[70.6 µM]	-18%[172 µM]	i	i	-15%[138 µM]	/	/	/
Cc1nccn1CCN(C)c1ccc(-c2nc(COc3ccccc3)no2)cn1	?	?	-2%	13µM*	?	20%	18%	9.9µM*
Cc1ccc2oc(C(=O)Nc3cccc(-c4nc5ccccc5s4)c3)c(C)c2c1	/	/	/	/	/	16%	?	?
O=C(Nc1ccc(Cl)cc1)N1CCN(C(=O)c2nc3cccnc3n(CCc3ccccc3)c2=O)CC1	/	?	-7%	/	?	/	/	/
CC(C)CNC(=O)C1CCc2sc(C(=O)N3CCCCCC3)cc2C1 (stereo unspecified)	-28%	?	3%	i	?	/	/	/
CN(C)c1ccc(NC(=O)c2ccc3c(c2)N(C)C2CCCCN2C3=O)cc1 (stereo unspecified)	-10%	?	?	2.8µM*	?	14%	17%	?
Nc1ncnc2c1ncn2[C@@H]1O[C@H](CO)[C@@H](O)[C@@H]1O	/	/	i	/	/	11%	11%	-9%
O=C(NCc1ccccn1)c1ccc2nc(-c3cccnc3Cl)oc2c1	/	?	4%	/	?	/	/	/
O=C(NCCc1ccccc1)c1ccc2c(c1)nc1n2CCOC1	/	/	/	/	/	?	?	8.8µM*
Cc1cccc(OCCn2nnc3sc4c(c3c2=O)CCCC4)c1	/	/	/	/	/	7%	5%	?
COc1ccc(C(=O)NC2CCN(c3cc(-c4ccc(Cl)cc4)[nH]n3)C2)cc1OC (stereo unspecified)	-15%	?	-11%	i	?	/	/	/
COc1ccc(-c2cc(N3CCCC(NC(=O)c4ccc(OC)c(OC)c4)C3)n[nH]2)cc1 (stereo unspecified)	-15%	?	?	3.2µM*	?	?	?	3.9µM*

Assay outcomes deposited in PubChem by National Center for Advancing Translational Sciences (NCATS).
